Rows were chosen to be rich in hits. Some 12% of all compounds tested hit in one or more screens of this group.
HP1b chromo inh = HP1-beta chromodomain-methylated histone interaction inhibition | P83916 | Potency, µM (series often up to 114 µM), inactives show top-dose activity change, negative = inhibition, actives largely listed as inhibitors | AlphaScreen HP1-beta / biotin-H3K9me3 peptide binding | 0.56% of 390,000 active | AID 540317; also: nearly all actives have a fitted effect of over 70% in size
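HP1-beta protein (50 nM final) preincubated 30 min at room temperature with biotinylated H3(1-18)K9me3 peptide (50 nM) in PBS pH 7.4, 0.01% Tween-20, then compound added for 30 min. AlphaScreen streptavidin donor/nickel chelate acceptor beads (10 ug/mL final), 30 min dark, luminescence read.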
BAZ2B inh = BAZ2B (human) inhibition | Potency, µM (top dose mostly 114 µM), for the others: at the top dose activity change, negative = inhibition, most hits filed as inhibitors | AlphaScreen BAZ2B-H3K14Ac peptide displacement | Q9UIF8 | 4.4% of 360,000 active; also: % is scaled to controls: 0 for no effect and ±100 for the full control effect; nearly all actives have a fitted effect of over 60% in size
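AlphaScreen displacement of biotin-H3(5-23)K14Ac peptide (50 nM final) from BAZ2B (50 nM final) in PBS pH 7.4, 0.01% Tween-20; complex preformed 30 min RT, then compounds (top 110 uM) 30 min RT, beads 20 min dark.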
Sfp PPTase inh = Sfp phosphopantetheinyl transferase inhibition | Q9F4F7 | Biochemical Sfp PPTase activity, qHTS | Potency, µM, for inactives: largest response in the series, negative = inhibition, hits mostly inhibitors | 3.5% of 310,000 active;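 also: the enzyme is Sfp with the accession as filed and its product quenches rhodamine fluorescence; 0% = enzyme reaction without inhibitor and -100% = no enzyme wells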
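Compounds were incubated with enzyme (final 15 nM) for 15 min at room temperature before substrate addition started the reaction. Fluorescence at 525 nm excitation, 598 nm emission was recorded immediately and after 30 minutes.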
JMJD2A Tudor = inhibitors of human JMJD2A Tudor domain | AlphaScreen JMJD2A-Tudor / H3K4me3 peptide binding | 4.4% of 390,000 active | O75164 | AID 504339 | Potency, µM (top dose mostly 114 µM), inactives show at the top dose activity change, negative = inhibition, hits mostly inhibitors; also: % is scaled to controls: 0 for no effect and ±100 for the full control effect; nearly all actives have a fitted effect of over 50% in size
Target sequence (O75164 whole entry, looked up, the tested form may be a part): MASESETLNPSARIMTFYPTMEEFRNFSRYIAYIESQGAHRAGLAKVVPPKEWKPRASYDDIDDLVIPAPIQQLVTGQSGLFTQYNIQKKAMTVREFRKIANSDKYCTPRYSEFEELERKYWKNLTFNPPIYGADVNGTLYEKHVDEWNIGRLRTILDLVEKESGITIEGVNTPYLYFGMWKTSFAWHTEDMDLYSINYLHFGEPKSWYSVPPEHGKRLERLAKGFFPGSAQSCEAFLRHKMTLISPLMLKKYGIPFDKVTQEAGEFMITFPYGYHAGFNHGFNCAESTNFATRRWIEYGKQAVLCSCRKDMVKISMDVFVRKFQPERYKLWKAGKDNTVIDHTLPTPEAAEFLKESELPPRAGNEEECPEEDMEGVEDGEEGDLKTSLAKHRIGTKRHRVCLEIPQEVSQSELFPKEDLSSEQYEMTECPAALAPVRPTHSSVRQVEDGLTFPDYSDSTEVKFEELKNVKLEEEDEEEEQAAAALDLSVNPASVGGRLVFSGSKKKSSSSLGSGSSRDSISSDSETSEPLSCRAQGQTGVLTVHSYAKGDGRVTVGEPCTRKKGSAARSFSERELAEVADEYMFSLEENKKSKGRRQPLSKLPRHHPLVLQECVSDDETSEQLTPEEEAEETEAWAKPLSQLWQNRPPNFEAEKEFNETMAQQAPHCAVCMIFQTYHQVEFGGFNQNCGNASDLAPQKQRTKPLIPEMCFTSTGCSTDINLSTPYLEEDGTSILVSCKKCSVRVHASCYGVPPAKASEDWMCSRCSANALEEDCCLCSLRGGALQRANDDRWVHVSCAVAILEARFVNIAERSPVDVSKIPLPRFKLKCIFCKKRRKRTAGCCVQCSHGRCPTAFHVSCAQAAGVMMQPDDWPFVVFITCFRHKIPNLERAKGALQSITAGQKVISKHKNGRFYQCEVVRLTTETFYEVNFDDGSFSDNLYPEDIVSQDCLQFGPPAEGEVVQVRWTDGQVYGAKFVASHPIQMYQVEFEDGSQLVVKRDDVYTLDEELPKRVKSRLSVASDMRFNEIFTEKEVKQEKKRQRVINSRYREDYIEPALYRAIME
G9a block = inhibitors of human histone lysine methyltransferase G9a. AID 504332. Q96KQ7. 8.8% of 350,000 active. Potency, µM (titrated, usually from 102 µM), for the others: at the top dose activity, negative = inhibition, usual class: inhibitors. G9a H3K9 monomethylation, AlphaScreen, 2 h; also: % is scaled to controls: 0 for no effect and ±100 for the full control effect; nearly all actives have a fitted effect of over 75% in size
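G9a (20 nM) preincubated 15 min RT with compounds, then 500 nM biotinylated H3K9 peptide and 20 uM SAM added; 2 h RT reaction. Monomethyl-H3K9 product detected by AlphaScreen with anti-H3K9me1 antibody, streptavidin donor and anti-rabbit IgG acceptor beads.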
* hit, by the source's call; ? = inconclusive; / = not tested or not shown; [ ] = dose if it differs, or a comment. Calls follow the shape of the dose curve; as a rule, active = well fitted curve in the direction sought with a large enough effect; inconclusive = small, poorly fitted or top-dose-only effect, or another doubt; inactive = no such curve, though single readings can be large; an effect the other way counts as inactive or inconclusive. Potency is read from the fitted curve at half-maximal effect.

SMILES	HP1b chromo inh	BAZ2B inh	Sfp PPTase inh	JMJD2A Tudor	G9a block
CC(=O)NC1C(=O)N(Cc2ccccc2)c2ccc(Br)cc21 (stereo not given)	-19%	-27%	5%	-15%[11.4 µM]	40µM*
Cc1cc2nc(/C(C#N)=C\c3ccc(-c4ccccc4C(=O)O)o3)[nH]c2cc1C	4%	?	-3%	-16%	?
Oc1ccc(NCc2cccs2)cc1	?	?	?	-33%	40µM*
COc1ccc(CN2C(=O)c3cccnc3C2Nc2ccc(C)cc2)cc1 (stereo not given)	-19%	?	-5%	-11%[57.1 µM]	-31%[59 µM]
O=C(CN(C1CCCCC1)S(=O)(=O)c1ccc(F)cc1)NCC1CCCO1 (stereo not given)	?	/	/	25µM*	/
CC(=O)Nc1ccc2c(c1)ncn2C	60%	-1%	10%	-15%[57.1 µM]	0%[59 µM]
CCOC(=O)c1cc(-c2ccccc2)n(CC(=O)NCc2ccc(C)cc2)c1C	23%	4%	/	3%	8%[59 µM]
Cc1ccc(-c2csc(N3CCC[C@@H]3C(=O)NCCn3c(-c4ccncc4)nc4ccccc43)n2)cc1	-19%	45µM*	-6%	?	45µM*
c1cnc(N2CCN(Cc3c[nH]c4ccccc34)CC2)nc1	6%	-8%	9%	-22%	?
COc1cn(-c2ccccc2)nc1C(=O)Nc1ccccc1	2%	-5%	-4%	-9%	50µM*
Cc1ccccc1NC(=O)CC1SCCNC1=O (stereo not given)	4%	7%	22µM*	-11%	16%[59 µM]
CN(C(=O)CSc1cn(CC(=O)N2CCCCCC2)c2ccccc12)c1ccccc1	26%	?	/	-11%	-3%[59 µM]
Cc1ccc(S(=O)(=O)c2nc(-c3ccccc3)oc2SCC(=O)NCC2CCCO2)cc1 (stereo not given)	-2%	-3%	-4%	-31%	45µM*
O=C(NCCCN1CCN(c2ccc(F)cc2)CC1)c1ccc2nc(Cc3ccccc3)oc2c1	-9%[57 µM]	32µM*	/	?	-38%[59 µM]
Cc1ccc(C(=O)N(C)c2nnc(-c3ccncc3)s2)cc1	8%	-34%	-4%	79µM*	/
Cc1cccc(NS(=O)(=O)c2ccc3[nH]c(=O)oc3c2)c1C	31%	/	/	-6%	/
Cc1[nH]nc(N)c1N=Nc1ccc(Br)cc1	/	40µM*	0%	/	/
O=C(NCc1ccccc1)/C(=N\O)c1ccccc1	31%	-4%	15%	0%	-12%
O=C(Cn1c(=O)n(CCCS(=O)(=O)C2CCCCC2)c(=O)c2ccccc21)Nc1ccc(F)c(Cl)c1	33%	3%	/	0%	2%[59 µM]
COc1ccc(Nc2nnc(SC(C)C(=O)NC3CC3)s2)cc1 (stereo not given)	23%	/	/	-14%	/
COc1ccc2nc(SCC(=O)NCc3ccc(OC)c(OC)c3)[nH]c2c1	5%	-3%	5%	89µM*	-8%[59 µM]
COC(=O)CNC(=O)C1Nc2ccc(OC(F)(F)F)cc2C2C=CCC12 (stereo not given)	38%	/	/	-17%	/
OC(CNCc1ccco1)Cn1c2ccccc2c2ccccc21 (stereo not given)	-9%	?	7%	?	50µM*
Cn1c(SCC(=O)Nc2ccccc2F)nnc1C1CCCCC1	7%	-15%	15%	-9%	/
COc1cc(C2CC(=O)c3c(ccc4ccccc34)N2)ccc1O (stereo not given)	5%	-23%	13%	-17%	11µM*
SMILES	HP1b chromo inh	BAZ2B inh	Sfp PPTase inh	JMJD2A Tudor	G9a block
O=C(CSc1ncn[nH]1)Nc1ccc(Cl)c(S(=O)(=O)N2CCOCC2)c1	61%	/	11%	-19%	50µM*
COc1ccccc1NC(=O)/C=C/c1ccc2c(c1)OCO2	25%	-13%	1%	-18%	15%[59 µM]
CSC1=N/C(=C\c2ccccc2F)C(=O)S1	22%	-11%	56µM*	-19%	45µM*
Cc1ccc(/C=C/C(=O)N2CCN(c3ncccn3)CC2)o1	?	-8%	-105%	28µM*	4µM*
Cc1oc(-c2cccc(Br)c2)[n+]([O-])c1C	16%	-9%	-16%	-27%	2%
Cc1nn(CC(=O)NCc2cccnc2)c(C)c1[N+](=O)[O-]	45%	-5%	14%	2%	-23%
CCn1nc(C(=O)OCC(=O)c2ccc(F)cc2)c2ccccc2c1=O	38%	-22%	1%	-12%	40%[59 µM]
Cc1ccc(Cl)c2c1N[C@@H](c1ccc(C(=O)O)cc1)[C@H]1CC=C[C@@H]21	5%	?	/	?	?
CN(C)/C=C/C(=O)c1ccc(F)cc1F	38%	-3%	7%	-9%	-3%[59 µM]
COc1ccc2oc(=O)c(/C(C)=N/Nc3nc(-c4cc(C)ccc4C)cs3)cc2c1	39%	11%	-13%	-12%	?
COc1ccc2sc(NC(=O)c3ccco3)nc2c1	15%	?	-2%	?	7.1µM*
Cc1ccc(O)c(C2=NOC(O)(C(F)(F)C(F)F)C2)c1 (stereo not given)	2%	-4%	19%	-12%	?
CCCCCOC(=O)C1=C(C)NC(=O)NC1c1ccccc1OCC (stereo not given)	35%	-5%	5%	-12%[11.4 µM]	-3%[59 µM]
Cc1c(Cl)c(C(=O)NC2C3CC4CC(C3)CC2C4)nn1C (stereo not given)	35%	-1%	16%	1%	-9%[59 µM]
COc1ccc(-c2cnnc(N/N=C/c3ccc(O)cc3)n2)cc1	30%	-13%	5%	-7%[11.4 µM]	2%
COc1cccc(CN2CCNC(=O)C2CC(=O)NCc2cc(C(C)C)no2)c1 (stereo not given)	28%	2%	3%	-1%	50µM*
COc1ccc(S(=O)(=O)Cc2ccc(C(=O)N3CCN(c4cc(Cl)ccc4C)CC3)o2)cc1	9%	0%	-20%	-23%	25µM*
Cc1cccc(-n2ccnc2SCC(=O)Nc2cccc(S(=O)(=O)NC3=NCCC3)c2)c1C	14%	-12%	/	-23%	40µM*
CCOC(=O)C/C(C)=N\Nc1nc(-c2ccccc2)cs1	-25%	-37%	?	-28%	?
COc1ccc(-c2nc(SCC(=O)Nc3ccc4c(c3)OCO4)c(-c3ccc(OC)cc3)[nH]2)cc1	-16%	79µM*	/	?	13µM*
O=C1CSC(c2ccccn2)N1c1ccccc1F (stereo not given)	14%	0%	13%	-14%	-29%
CS(=O)(=O)N1CCN(c2ccccc2NC(=S)NC(=O)c2ccco2)CC1	10%	/	/	-14%	/
CCCCNC(=O)c1nn(C)c2c1CSc1ccccc1-2	-9%	?	/	?	16µM*
CC(=O)NC(c1cccc([N+](=O)[O-])c1)c1ccc2cccnc2c1O (stereo not given)	36%	38%	-3%	32µM*	/
NC(=O)c1cc2ccccc2o/c1=N/NC(=O)c1cccc(Cl)c1	39%	4%	0%	-9%	-7%
CN(C)CCCN(C(=O)c1cccc(N2C(=O)CCC2=O)c1)c1nc2cc3c(cc2s1)OCO3	39%	/	6%	-5%[11.4 µM]	?

High-throughput results from PubChem BioAssay.
